PubChem BioAssay AID651820 (National Center for Advancing Translational Sciences (NCATS), 2012)
Values joined by “and” are separate entries in the source; they are usually repeats but may differ in a detail not shown here. Identical values can stand only once. Among all 340,000 compounds or so, about 12,000 (3.5%) were called active. About 18% were inconclusive and are not listed. The call rests on the fitted dose curve; in most records, active means well fitted inhibition curve with a large enough effect; inconclusive means small, poorly fitted or top-dose-only effect, or another doubt; inactive means no such curve, though single readings can be large or run the other way. The entries come from a sample that favours actives as a whole. Some compounds were tested as several samples or in several runs, with calls that do not always agree.

test: qHTS Assay for Inhibitors of Hepatitis C Virus (HCV); settings: Huh7.5.1 HCVcc-Cre infection, luciferase reporter, 44 h; series mostly up to 41.8 µM; activity change, negative = inhibition: at the top concentration
Procedure, shortened: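 Infectious HCV cell culture screen: compound-treated cells (1,000/well, pre-plated 4 h) are infected with HCVcc-Cre at roughly 0.5 moi and grown 44 h. Infection is quantified by luciferase signal after 15 min substrate incubation at room temperature.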
On the % scale 0 is the no-effect control and ±100 the full control effect; potency means the concentration at half of the fitted maximal effect.

SMILES | activity change, negative = inhibition | Potency
CC(OC(=O)C1CC(=O)N(Cc2ccccc2)C1)C(=O)Nc1ccccc1[N+](=O)[O-] (stereo not given) | 4.16% (inactive) | –
COc1ccc(OC)c(-c2csc(NC(=O)C3=NNC(=O)CC3)n2)c1 | – | 0.891 µM (active)
CC(C)CN1CC(C)C(=O)N(c2ccccc2)C1=S (stereo not given) | 2.15% (inactive) | –
COc1cc(NC(=O)COC(=O)c2cc(S(=O)(=O)N3CCOCC3)ccc2F)cc(OC)c1 | -6.05% (inactive) | –
O=C(COc1ccc([N+](=O)[O-])cc1)Nc1ccc(N2CCCC2)cc1 | 2.94% (inactive) | –
COc1ccc(CCNC(=O)COC(=O)C2CCCCC2)cc1 | 19.3% (inactive) | –
Fc1ccccc1-c1cc2cc3c(cc2cn1)OCO3 | -27.8% (inactive) | –
O=C(Nc1ccccc1)N1CCC(C(=O)N2CCN(Cc3ccccc3)CC2)CC1 | 8.63% (inactive) | –
O=C(COC(=O)c1ccccn1)NNC(=O)c1ccc([N+](=O)[O-])cc1 | -0.758% (inactive) | –
CCCCn1c(N)c(N(CCOC)C(=O)c2cccc(S(=O)(=O)N3CCCCC3)c2)c(=O)[nH]c1=O | 9.94% (inactive) | –
COc1ccc(OC)c(NC(=O)c2sc3nc(C)cc(C)c3c2N)c1 | 20.2% (inactive) | –
Cc1cccc(NC(=O)CN2CCN(CC(=O)NCC3(N4CCCCC4)CCCCC3)CC2)c1C | 6.26% (inactive) | –
O=c1[nH]c(=S)[nH]c(O)c1/C=C1\C=Nc2ccccc21 | 23.1% (inactive) | –
COCCN(C(=O)CC1CCCCC1)c1c(N)n(CC(C)C)c(=O)[nH]c1=O | 2.89% (inactive) | –
COCCCn1c(SCC(=O)Nc2oc(C)c3c(C)n[nH]c(=O)c23)nc2sc3c(c2c1=O)CCC3 | 6.64% (inactive) | –
COc1ccc(NC(=O)CCN2CCCC2)c(OC)c1 | 9.37% (inactive) | –
Cc1cccc(C)c1Nc1nnc(SCC(=O)NCCCN2CCCC2=O)s1 | -10.2% (inactive) | –
Cc1cccc(Nc2nc(-c3ccccc3)cs2)n1 | -8.65% (inactive) | –
CCOc1ccc(N2C(=O)CSC2=NC#N)cc1 | 10.2% (inactive) | –
O=C(CN1CCN(S(=O)(=O)c2ccc(Cl)s2)CC1)N1CCCCC1 | 3.28% (inactive) | –
COc1ccc(OC)c(Nc2nc3ccccc3n3cnnc23)c1 | – | 10 µM (active)
CN1CCC(N(C)C(=O)c2ccc(Cl)c(S(=O)(=O)Nc3ccc(Cl)cc3)c2)CC1 | 7.94% (inactive) | –
CN(C)CCCNC(=O)/C=C/c1ccc(OCc2c(F)cccc2Cl)cc1 | – | 2.82 µM (active)
COc1ccc2[nH]c(=S)cc(C)c2c1 | 13.3% (inactive) | –
O=C1COc2ccc(C(=O)COC(=O)CCOc3ccccc3)cc2N1 | 35.1% (inactive) | –

SMILES | activity change, negative = inhibition | Potency
O=C(/C=C/c1ccc(OCc2c(F)cccc2Cl)cc1)N1CCOCC1 | 4.94% (inactive) | –
COc1cc2[nH]c(=S)n(Cc3ccc(F)cc3)c(=O)c2cc1OC | -14.5% (inactive) | –
O=C(CCN1c2ccccc2Sc2ccccc21)Nc1ccccc1 | – | 12.6 µM (active)
CCN(CC(=O)NC(C)C)C(=O)c1cc(S(=O)(=O)N2CCCCC2)ccc1N1CCCCC1 | 26.8% (inactive) | –
COc1cccc(/C(C)=N/Nc2ncc(Cl)cc2Cl)c1 | -0.35% (inactive) | –
CO[C@H]1[C@@H]2C=CO[C@@H](O[C@H]3O[C@@H](CO)[C@H](O)[C@@H](O)[C@@H]3O)[C@@H]2[C@@]2(CO)O[C@@H]12 | 13.9% (inactive) | –
Cc1ncoc1C(=O)NCCC(c1ccccc1)c1ccccc1 | -13.5% (inactive) | –
COc1ccc(-c2csc(NC(=O)COC(=O)c3ccc(Br)o3)n2)cc1 | 0.372% (inactive) | –
Cc1cc(C)c(C)c(S(=O)(=O)Nc2cccnc2)c1C | 3.82% (inactive) | –
CC1CC(C)(C)CC2(C1)NC(=O)N(CC(=O)Nc1nccs1)C2=O (stereo not given) | 21.6% (inactive) | –
CC(=O)OCC(=O)C1(O)CCC2C3CC(C)C4=CC(=O)CCC4(C)C3C(O)CC21C (stereo not given) | 7.93% (inactive) | –
c1cnc(Nc2nc(-c3ccc4ccccc4c3)cs2)nc1 | -8.89% (inactive) | –
COC(=O)Cc1ccc(Oc2ncc(C(F)(F)F)cc2Cl)cc1 | -12.6% (inactive) | –
CCOC(=O)N1CCN(Cc2nc3cc(NC(C)=O)ccc3n2C)CC1 | 10.3% (inactive) | –
COc1cc(C=NNC(=O)c2cccnc2)ccc1OC(=O)c1ccccc1F | -1.01% (inactive) | –
CCC(=O)c1ccc(OCC(=O)Nc2ccc(N3CCCCC3)cc2)cc1 | – | 11.2 µM (active)
COc1ccc(C(=O)CSc2nnc(-c3ccco3)o2)cc1 | -11.4% (inactive) | –
C=CC[C@H](CC(=O)NCCO)C(=O)N[C@@H](COC(=O)[C@@H](CC=C)Cc1ccc(F)cc1)Cc1c[nH]c2ccccc12 | -1.64% (inactive) | –
C[C@]12C=CC(=O)C=C1CC[C@@H]1[C@@H]2C(=O)C[C@@]2(C)[C@H]1CC[C@]2(O)C(=O)CO | – | inactive and 2.82 µM (active)
CC(C)CCn1c(=O)c2c(nc3n2CCCN3Cc2ccccc2)n(C)c1=O | – | 11.2 µM (active)
COc1cccc(/C=N/Nc2ncc(C(F)(F)F)cc2Cl)c1O | – | 5.62 µM (active)
COc1ccc(C(=O)NC2=NCCS2)c(OC)c1 | -19.4% (inactive) | –
O=[N+]([O-])c1ccc(N2CCOCC2)cc1 | 9.72% (inactive) | –
COc1ccc(S(=O)(=O)N2CCOCC2)cc1NC(=O)Cc1coc2cc(C)ccc12 | -7.25% (inactive) | –
O=S(=O)(Nc1ccc(-n2cnnn2)cc1)c1ccc(Cl)cc1 | 16.9% (inactive) | –

SMILES | activity change, negative = inhibition | Potency
CC(C)(C)OC(=O)N[C@H](C(=O)OC(C)(C)C)c1ccc(Br)cc1 | -6.12% (inactive) | –
COc1ccc(C2NCCCC2c2ccccc2)cc1 (stereo not given) | 1.92% (inactive) | –
Cc1ccc(-c2nn(-c3ccccc3)cc2C(=O)NCCCN2CCCC2=O)cc1 | 1.07% (inactive) | –
COc1ccc2[nH]c3ccc(OC)cc3c2c1 | – | 25.1 µM (active)
Cc1ccc(NC(=O)c2nc[nH]c2C(=O)N2CCCCC2)c(C(=O)c2ccccc2)c1 | 2.79% (inactive) | –
COCCCNC(=O)/C=C/c1ccc(OCc2c(F)cccc2Cl)cc1 | -5.61% (inactive) | –
O=C(NC(=S)Nc1ccc(Br)cc1F)C1CCCCC1 | 18.5% (inactive) | –
COc1ccc(CN2C(CC(=O)Nc3cccnc3)c3ccc(C(F)(F)F)cc3S2(=O)=O)cc1 (stereo not given) | 5.53% (inactive) | –
Cc1cccc(NC(=S)NC(=O)c2ccc(Br)o2)c1 | -5.17% (inactive) | –
C=CC1C(OC2OC(CO)C(O)C(O)C2O)OC=C(C(=O)OC)C1CC1CC(=O)CC(CC(=O)CCc2ccc(O)cc2)O1 (stereo not given) | 7.56% (inactive) | –
Cc1cccc(NC(=O)c2ccc([N+](=O)[O-])o2)c1 | – | 3.55 µM (active)
COc1ccc(-n2c(C)cc(C(=O)CSc3nnc(-c4cccs4)o3)c2C)cc1 | – | 11.2 µM (active)
c1ccc(Nc2nc(-c3ccncc3)cs2)nc1 | – | 11.2 µM (active)
Cn1c(CN2CCOCC2)nc2cc(NC(=O)c3ccc(Cl)cc3)ccc21 | – | 2.82 µM (active)
COc1cc(Nc2nc3ccc(Cl)cc3n3cnnc23)cc(OC)c1OC | 0.274% (inactive) | –
CC(Cc1ccccc1)C(=O)N(C)Cc1ccccc1 (stereo not given) | -10.3% (inactive) | –
Cc1ccc(F)cc1NC(=O)CSCc1c(C)noc1C | 7.86% (inactive) | –
CC1(C)C(=O)CCC2(C)C1=CCC1C2C(=O)CC2(C)C1CCC2(O)C(=O)CO (stereo not given) | 9.92% (inactive) | –
COc1cccc(-n2c(SCC(=O)NC3CCS(=O)(=O)C3)nc3ccccc3c2=O)c1 (stereo not given) | 21.3% (inactive) | –
Cc1onc(NC(=O)c2ccc([N+](=O)[O-])o2)c1Br | 12.3% (inactive) | –
CC[C@]12c3[nH]c4ccc(OC)cc4c3CCN1C(=O)C(CC(=O)NCc1ccco1)C[C@@H]2C(=O)N1CCN(C(=O)C2CC2)CC1 (stereo not given in full) | 36.7% (inactive) | –
CC(C)CCn1c(CN(C)Cc2ccccc2)nc2c1c(=O)n(C)c(=O)n2C | -26.5% (inactive) | –
O=C(CCN1CCCCC1)NCC(=O)Nc1ccc(Br)cc1C(=O)c1ccccc1 | – | 10 µM (active)
COc1ccc(CCNc2nc3ccc(C)cc3n3cnnc23)cc1OC | -4.98% (inactive) | –
CC(NC(=O)COC(=O)c1ccc2ccccc2n1)c1ccccc1 (stereo not given) | 14.5% (inactive) | –

SMILES | activity change, negative = inhibition | Potency
COC(=O)c1cc(Oc2ccc(S(=O)(=O)N3CCOCC3)cc2[N+](=O)[O-])cc(C(=O)OC)c1 | -16.3% (inactive) | –
COc1ccc(OC)c(-n2c(=S)[nH]c3cc(C(=O)N4CCCCC4)ccc3c2=O)c1 | 2.37% (inactive) | –
COc1ccc(OCC(=O)Nc2ccc(N3CCC(C)CC3)cc2)cc1 | -12.1% (inactive) | –
Cc1c(NS(=O)(=O)c2cc(C(=O)NCCc3ccc(F)cc3)cc(Cl)c2Cl)c(=O)n(-c2ccccc2)n1C | 14.6% (inactive) | –
O=C(CCN1C(=O)c2ccccc2C1=O)Nc1ccncc1 | 10.5% (inactive) | –
Cc1cc(F)ccc1S(=O)(=O)Nc1ccc(C(=O)N(C)Cc2ccco2)cc1 | 4.73% (inactive) | –
CCN(C(=O)CSc1cccc[n+]1[O-])c1ccccc1 | 1.01% (inactive) | –
COc1ccc(OC)c(-c2csc(NC(=O)COC(=O)C3CC3)n2)c1 | – | 10 µM (active)
COC(=O)C1=CO[C@@H](O[C@@H]2O[C@H](CO)[C@@H](O)[C@H](O)[C@H]2O)C2C1C[C@H](O)[C@@H]2C (stereo not given in full) | – | 2.51 µM (active)
O=C1CC(c2ccccc2)C(=O)N2C(=O)CC(c3ccccc3)C(=O)N12 (stereo not given) | 17.1% (inactive) | –
C=CCC[C@@H](Cc1ccc(F)cc1)C(=O)O[C@H](CNC(=O)[C@H](CC=C)CC(=O)N(CCO)Cc1ccccc1)c1ccccc1 | – | 8.91 µM (active)
CCC1(C)COC(c2ccc(OC)c(OC)c2)OC1 (stereo not given) | 10.1% (inactive) | –
COc1ccc(-c2nnc(SCC(=O)c3cccs3)o2)c(OC)c1 | -14.7% (inactive) | –
COc1ccc(-c2noc(CCC(=O)N3CCN(c4cccc(C)c4)CC3)n2)cc1 | -3.79% (inactive) | –
CC(=O)NCCc1nc2cc(NC(=O)c3ccccc3)ccc2n1C | 10.2% (inactive) | –
COc1ccc2[nH]c3c(c2c1)CCN[C@H]3C | -6.42% (inactive) | –
CCOC(=O)C1=CN(Cc2ccc(Br)cc2)S(=O)(=O)NC1C (stereo not given) | -13.7% (inactive) | –
COc1cc(-n2c(=S)[nH]c3ccc(C)cc3c2=O)c(Cl)cc1Cl | – | 10 µM (active)
CC(Cc1ccccc1)NCCC(c1ccccc1)c1ccccc1 (stereo not given) | – | 10 µM (active)
Cc1ccc(C)c(NC(=O)CN(C)C(=O)COc2ccc3ccccc3c2)c1 | 4.35% (inactive) | –
O=C(COC(=O)CNS(=O)(=O)c1ccc(F)c(F)c1F)NC1CCCC1 | 14.1% (inactive) | –
CCN(CC)C(=O)[C@H]1C[C@H](CC(=O)NCC23CC4CC(CC(C4)C2)C3)C(=O)N2CCc3c([nH]c4cc(CCC(=O)N(C)C)ccc34)[C@]12C | -5.73% [at 8.37 µM] (inactive) | –
C=CC[C@H](CC(=O)OC(C)(C)C)C(=O)OC[C@H]1CCCN1C(=O)[C@H](CC=C)CC(=O)N(CCO)Cc1ccccc1 | -2.88% (inactive) | –
CC1CCN(CCC(=O)Nc2ccccc2)CC1 | 4.3% (inactive) | –
Cn1c(=O)n(CCc2ccccc2)c(=O)c2c1nc1n2CCCN1c1ccccc1 | -15.1% (inactive) | –
